Structures are written as SMILES.

For this assay, the system named is wheat germ agglutinin (Triticum aestivum), Alexa647-labelled. Nature of the assay: wheat germ agglutinin binders on compound microarrays, profiling panel, artefact control for SMM control-protein annotation, biochemical, small-molecule microarray, 635/667 nm fluorescence (AID 1140).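 Note: score merges 667 nm feature emission with signal to noise over triplicate slides.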 Particulars: WGA-A647 binding, 635 nm fluorescence, higher = more signal.
`Cc1ccc(N2C(=O)c3ccccc3[C@@H](C(=O)NCC(F)(F)F)[C@@H]2c2ccc(CO)cc2)nc1` registered a composite z-score of -0.925.
Next, `CC(C)N1CC=CC23O[C@@H]4/C=C\CCCOC(=O)C4[C@H]2C(=O)N(CCO)[C@@H]3C1=O` (stereo partly specified): -0.505.
Next, `O=C(NCC(F)(F)F)[C@@H]1c2ccccc2C(=O)N(Cc2ccccc2Cl)[C@H]1c1ccc(CO)cc1`: -0.742; `C=CCNC(=O)[C@H]1[C@@H]2C(=O)O[C@@H](c3ccccc3)[C@@H](c3ccccc3)N2[C@@H](c2ccccc2OCCO)[C@]12C(=O)N(C(=O)OCCOC)c1ccc(C#CCC(C(=O)OC)C(=O)OC)cc12`: 1.08.
The value for `C[C@@H]1C=CCC(=O)OC[C@H]2O[C@@H](C=C[C@@H]2O)[C@H](C)C=CCC(=O)OC[C@H]2O[C@H]1C=C[C@@H]2O` was -0.312; that for `Cc1ccc(S[C@]2(C(=O)NCCN3CCOCC3)CC(=O)N(C3Cc4ccccc4C3)[C@@H]2c2ccc(CO)cc2I)cc1` was 1.01.
Consider `CC(C)CNC(=O)[C@@]1(C)c2ccccc2C(=O)N(Cc2ccc(OC(F)(F)F)cc2)[C@H]1c1ccc(CO)cc1`, for which the composite z-score is -0.0416.
For `CO[C@H]1COC(=O)CC=C[C@@H](C)COC(=O)[C@@H](C)NC(=O)CC=C[C@@H]1C`, the composite z-score is -0.673.
Next, `C=C[C@H](OC)[C@@H](OC(=O)Nc1ccc(SC)cc1)c1ccc(O)c(F)c1`: 0.0251; `[N-]=[N+]=NCc1ccccc1C[C@@]1(C(=O)N2CCOCC2)N=C(c2ccc(OCCCO)cc2)O[C@@H]1c1ccccc1N=[N+]=[N-]`: 1.37.
Consider `[N-]=[N+]=NCc1ccccc1C[C@@]1(C(=O)O)N=C(c2ccc(OCCCO)cc2)O[C@@H]1c1ccccc1N=[N+]=[N-]`, for which the composite z-score came to 0.415.
The value for `CSCC[C@@H]1NC(=O)CC=C[C@@H](C)COC(=O)[C@H](CCSC)NC(=O)CC=C[C@@H](C)COC1=O` was -0.725; that for `C=C(COC)/C(=C/C[C@@H](OC(C)=O)c1cccc(OCCO)c1)c1cc(C(=O)OC)ccc1OC` was -1.12; that for `CCOC(=O)C[C@H]1[C@H](OC(=O)c2cc3ccccc3oc2=O)[C@@H](NC(=O)C2CCCCC2)c2cc(OCCCO)ccc2N1C(=O)c1ccc2ccccc2n1` was 0.755.
Next, `C=C(COC)C(=O)CC[C@H](OC(=O)c1ccccc1-c1ccccc1C(=O)O)c1cccc(OCCO)c1`: -0.496.
Next, `C=CC[C@]1(C(=O)OC)N=C(c2ccc(OCCCO)cc2)O[C@H]1c1ccccc1CN=[N+]=[N-]`: 0.605.

The values are drawn from PubChem BioAssay.
